The panel holds about 83,000 compounds, 20% with a hit somewhere; the sample as a whole holds those more often.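 Each cell line was grown in a 96-well plate and treated with one concentration of compound for 48 hours. Values below 10 were considered active.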 Calls of active or inactive are those of the source.

For this assay, the system named is IGROV1 ovarian. Briefly: NCI-60 one-dose screen, 48 h (100 = growth as untreated, 0 = no growth, -100 = all killed). The conditions noted are these: 10 µM unless noted. Here is the method: Growth inhibition of the IGROV1 human tumor cell line is measured as a screen for anti-cancer activity. Cells are grown in 96 well plates and exposed to the test compound for 48 hours. Compounds are tested at a single concentration, which is 10^-5 M for most compounds. The reported endpoint is percent growth (GI% or GIPRCNT), where numbers from 0 - 100% represent growth inhibition, and numbers from -100% - 0 represent cell death. For example, a value of 40 represents 60% growth inhibition. A value of 0 means no net growth occurred over the course of the experiment. A value of -40 indicates 40% of cells at the beginning of the experiment died by the end of the experiment. A value of -100 means all cells are dead at the end of the experiment.
NCI-60 Human Tumor Cell Lines Screen was performed using the standard one-dose NCI protocol, which is described in more detail at https://dtp.cancer.gov/discovery_development/nci-60/default.htm.
Compounds with GIPRCNT values below 10 were considered active. Activity score was based on GIPRCNT using the following formula: […]
Score is 0 for GIPRCNT values of 100 or above, 50 for GIPRCNT values of 0, and 100 for GIPRCNT values of -100.
For `Brc1ccc(-c2cc(-c3ccc4c(c3)OC=CO4)n[nH]2)s1`, the growth is 81% (inactive). With `CNC(=O)c1cc(-n2ccc3cc(NC(=O)Nc4ccc(N5CCN(C)CC5)c(C(F)(F)F)c4)ccc32)ccn1`, the growth was 91.9% (inactive). Turning to `C#CCOc1ccc(/C=N/Nc2nc(-c3ccc(OC)cc3)cs2)cc1`, the growth is 96.6% (inactive). Consider `COc1cc(C(=O)c2cc(C(C)=O)c3c(C)cccn23)cc(OC)c1OC`, for which the growth is 97.6% (inactive). For the compound `COC(=O)N1CCN(CCNCc2ccc(NC(=O)c3ccc(C)c(C#Cc4cnc5cccnn45)c3)cc2C(F)(F)F)CC1`, the growth was 11.3% (inactive). Next, `Cn1cc(-c2cc3ncnc(Nc4ccc(NC(=O)Nc5cc(C(C)(C)C)on5)cc4)c3s2)cn1`: 19.8% (inactive); `CCCCSC1=C(Cl)CN(c2ccc(Cl)cc2)C1=O`: 109% (inactive); `Oc1ccc(-c2nc3ccc(/C(=N\N=C\c4ccc(Cl)cc4)c4ccccc4)cc3[nH]2)cc1`: 89.9% (inactive). `CC(C)C(/C=C/c1[nH]ncc1-c1cc(Cl)ccc1O)N1CCOCC1` (stereo not given): the growth is 88.6% (inactive). On to `O=[N+]([O-])c1ccc(NC(=S)NNC(=S)Nc2ccc(F)cc2)cc1`, for which the growth was 83.5% (inactive). `COC(=O)CCSC1=C(C)C(=O)c2ccccc2C1=O`: the growth is 80.8% (inactive). On to `C[C@]12CC[C@H]3[C@@H](CC=C4C[C@@H](O)CC[C@@]43C)[C@@H]1CC[C@@H]2[C@](C)(O)CCc1cccnc1`, for which the growth was 81.3% (inactive).

As to `C#Cc1cc(OC)c(C(=O)Nc2ccc(F)cc2C(=O)Nc2cccc(S(=O)(=O)C(F)(F)F)c2)cn1`, the growth was -51% (active).

On to `Cn1c(SCC(=O)c2ccco2)nc2ccccc2c1=O`, for which the growth is 86.1% (inactive).

Take `CN1CCN(Cc2ccc(NC(=O)c3cncc(C#Cc4cnc(N)nc4)c3)cc2C(F)(F)F)CC1`: the growth is 14.6% (inactive). With `CN1CCN(c2ccc(Nc3nc(NCCNC(=O)c4ccccc4)c4sccc4n3)cc2)CC1`, the growth is 87.9% (inactive). In the case of `O=C(CSc1nc2ccccc2c(=O)n1-c1ccccc1)N/N=C/c1ccc(Oc2ccc(Br)cc2)cc1`, the growth is 65.6% (inactive). Take `Cc1cc(NS(=O)(=O)c2ccc(NC(=O)CSc3nc4ccccc4c(=O)n3-c3ccccc3)cc2)no1`: the growth is 97.6% (inactive). Next, `Clc1cccc(/C=N/Nc2nc(N/N=C/c3cccc(Cl)c3)nc(N3CCOCC3)n2)c1`: 50.7% (inactive); `C#CCOc1ccc(-c2csc(NC(=O)C=C)n2)cc1NS(=O)(=O)c1cccc2c(N(C)C)cccc12`: 32.3% (inactive); `C#CCN(C)CCCOc1ccc(NC(=O)CCCCCCC(=O)NO)cc1Cl`: 17% (inactive).

`NS(=O)(=O)c1ccc(Nc2nc(N/N=C/C=C/c3ccccc3)nc(Nc3ccccc3)n2)cc1`: the growth is 36.8% (inactive).

For `CC[C@]12C=CCN3CC[C@]4(C(=C(C(=O)OC)C1)Nc1cc5c(cc14)[C@@H]1[C@H](O5)[C@@H](O)[C@@]4(CC)CC(C(=O)OC)=C5Nc6cc(O)ccc6[C@@]56CCN1C46)C32` (stereo not given in full), the growth was -2.81% (active). Take `O=C(Nc1ccc(N2CCOCC2)cc1)Nc1ccc2c(ccn2C(=O)c2cccc(F)c2)c1`: the growth was 81% (inactive). As for `C=C(C)[C@@H]1CC[C@]2(COP(=O)(OCC)OCC)CC[C@]3(C)[C@H](CC[C@@H]4[C@@]5(C)CC[C@H](OP(=O)(OCC)OCC)C(C)(C)[C@@H]5CC[C@]43C)[C@@H]12`, the growth was 74.5% (inactive). `O=C(/C=C/c1cccc(F)c1)c1cccc(OCCCOc2cccc(C(=O)/C=C/c3cccc(F)c3)c2)c1`: the growth is 36.9% (inactive). In the case of `CN1CCN(c2ccc(Nc3nc(NCCNS(=O)(=O)c4ccc(Cl)cc4)c4sccc4n3)cc2)CC1`, the growth is 92.9% (inactive).

Regarding `CN1CCN(Cc2ccc(NC(=O)c3cncc(C#Cc4cnc5ccc(OCC6COC6)nn45)c3)cc2C(F)(F)F)CC1`, the growth is -39% (active). Consider `CC1=C(C)C(=O)C(Nc2ccc3c(c2)OCO3)=C(Br)C1=O`, for which the growth was 90.9% (inactive).

Regarding `COc1ccc(/C(=N\NC(N)=S)c2ccc(Cl)cc2)cc1OC`, the growth is 30.3% (inactive).

With `c1ccc(-c2cn3c(-c4c[nH]c5ccccc45)csc3n2)cc1`, the growth was 62.2% (inactive). As for `Oc1[nH]c2ccc(Cl)cc2c1N=Nc1nc(N=Nc2c(O)[nH]c3ccc(Cl)cc23)nc(N2CCCCC2)n1`, the growth was 22.9% (inactive). The value for `CC(C)(C)c1cc(NC(=O)Nc2ccc(-c3cn4c5c(sc4n3)CCc3c[nH]cc3-5)cc2)no1` was 38% (inactive); that for `O=C1Nc2ccc(F)cc2/C1=C\C(=O)c1ccc(NS(=O)(=O)c2ccccc2)cc1` was 87.2% (inactive). Regarding `CN1CCN(c2ccc(Nc3nc(NCCCNS(=O)(=O)c4ccc(Cl)cc4)c4sccc4n3)cc2)CC1`, the growth was 25.9% (inactive). For `NC(=O)n1c(=O)n(-c2cccc(C(F)(F)F)c2)c(=O)c2cc(-c3ccc(F)cc3F)ccc21`, the growth is 14.8% (inactive).

`CC(=O)c1cc(C(=O)N2c3ccccc3Sc3ccccc32)n2c1ccc1ccccc12`: the growth is 52.7% (inactive). Take `COc1ccc(-c2cnc(NC(=O)CCCCCCNC(=O)C(O)(O)C(F)(F)F)s2)cc1`: the growth was -18.7% (active). Turning to `NNc1nnc2nc(Nc3ccccc3)nc(Nc3ccc(S(N)(=O)=O)cc3)n12`, the growth is 98.3% (inactive). Regarding `Nc1ncc(-c2ccc3ncnc(NCc4ccccc4)c3c2)cn1`, the growth is -8.67% (active).

Values taken from PubChem BioAssay (NCI).
